In PubChem BioAssay (NCATS):
Results filed as inconclusive are left out. Values without a mark were called inactive. The call rests on the fitted dose curve; in most records, active means well fitted curve in either direction with a large enough effect (not every such curve was filed as active); inconclusive means small, poorly fitted or top-dose-only effect, or another doubt; inactive means flat fitted curve, though single readings scatter.
On the % scale 0 is the no-effect control and ±100 the full control effect.

Assay: NFAT Signaling Pathway (AID 444);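 further: carbachol stimulus at about its EC50 of 1 µM final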
Details: Jurkat NFAT-bla M1, carbachol, beta-lactamase ratio, 5 h; at 38 µM (top of the series)
Outline: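 Read-out: CCF4 FRET ratio (460 nm/530 nm) after 1 h RT dye loading, used for %activity and AC50 from titration series. Cells: Jurkat NFAT-β-lactamase/M1 line, treated with compound plus 1 uM carbachol for 5 h, 37 °C.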
In the case of `O=C1CCc2cc(OCCCCc3nnnn3C3CCCCC3)ccc2N1`, the activity change, negative = inhibition is reported as -9.05%. `Cc1[nH]c(=O)c(C#N)cc1-c1ccncc1` gave an activity change, negative = inhibition of -0.614%. For `Nc1nc2c(ncn2COCCO)c(=O)[nH]1`, the activity change, negative = inhibition was 9.44%. In the case of `CCOC(=O)C1=C[C@@]2(CC)CCCN3CCc4c(n1c1ccccc41)[C@H]32`, the activity change, negative = inhibition is reported as 0.129%. Compound `Cc1ccc(N(CC2=NCCN2)c2cccc(O)c2)cc1` has an activity change, negative = inhibition of -12.9%. For `NC(=O)c1cnccn1`, the activity change, negative = inhibition was 2.31%. Work on `Cc1cn[nH]c1` yielded an activity change, negative = inhibition of -5.73%. Compound `C1COC(NC(C2CC2)C2CC2)=N1` has an activity change, negative = inhibition of -2.75%.
